# Source: ChEMBL document CHEMBL3988442, “University of Dundee, Small-Polar-MMV Screening Library” (2021)
# About 420 (0.61%) of roughly 69,000 compounds showed an effect of 50% or more. For the sample, strong results were picked, then their nearest neighbours and some compounds at random.
# Target: T1, Histidine--tRNA ligase (Leishmania infantum) (UniProt A4I591)
# T1 sequence (whole entry): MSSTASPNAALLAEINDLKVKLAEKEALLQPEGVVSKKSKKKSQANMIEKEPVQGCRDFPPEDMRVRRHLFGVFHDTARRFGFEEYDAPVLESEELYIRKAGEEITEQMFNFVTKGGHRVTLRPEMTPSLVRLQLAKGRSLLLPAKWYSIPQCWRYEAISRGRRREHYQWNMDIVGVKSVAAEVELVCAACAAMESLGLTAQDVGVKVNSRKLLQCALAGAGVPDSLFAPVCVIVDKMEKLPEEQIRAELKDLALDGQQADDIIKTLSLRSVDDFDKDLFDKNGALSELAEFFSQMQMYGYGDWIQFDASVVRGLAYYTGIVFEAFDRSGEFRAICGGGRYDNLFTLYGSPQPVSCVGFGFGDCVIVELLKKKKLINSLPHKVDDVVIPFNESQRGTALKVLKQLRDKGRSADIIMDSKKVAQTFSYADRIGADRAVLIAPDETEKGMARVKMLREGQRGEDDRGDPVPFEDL
# Experiment: Leishmania infantum Histidine tRNA synthetase (LdHisRS)
# Format: functional
# Set-up: scale not given: in the data most compounds retested in dose-response had high values
# Conditions: 30 µM
row,Compound,Percent Effect
1,O=C1[C@H]2CN(CC3CCOCC3)C[C@H]2CN1c1ccsc1,8%
2,COCCN(C)C(=O)Cn1cccc(OC)c1=O,105%
3,COCCn1cc(NC(=O)NC(C)CCc2ccccc2)ccc1=O (stereo unspecified),98.3%
4,CS(=O)(=O)N1C[C@H]2CCC[C@@]2(COc2ccccn2)C1,10.3%
5,O=C1[C@H]2CC[C@H](CN(Cc3ccccc3OC(F)F)C2)N1CC1CC1,28.9%
6,Cc1ccc(S(=O)(=O)Nc2ccc(-n3cccc3C(=O)O)c(C)c2)cc1,6.25%
7,COCCN(CC1CC1)c1nc(CCN)nc2sc(C)c(C)c12,32.7%
8,CN(Cc1cccnc1)[C@@H]1CN(Cc2ccccn2)[C@@H]2CCCO[C@H]12,8.33%
9,Cc1nc(CO[C@H]2CN(Cc3cccs3)[C@@H]3COC[C@H]23)cs1,8.06%
10,Cc1cccc(CN2C[C@@H]3CN(C4CCOCC4)C[C@@H]3C2=O)c1,19.7%
11,c1csc(N2[C@H](Cn3cncn3)C[C@@H]3CNCC[C@@H]32)n1,-6.84%
12,CS(=O)(=O)N1C[C@@H]2CC[C@H](C1)N(C(=O)CCc1n[nH]c3c1CCCC3)C2,14.5%
13,O=S(=O)(N1CCCC1)N1C[C@@H](c2cccc(F)c2)[C@@H]2NCCCCC[C@H]21,-7.37%
14,COc1ccccc1C1CC(=O)Nc2c1c(=O)[nH]n2C1CCCC1 (stereo unspecified),14.3%
15,Cn1cc(NC(=O)N2CCN(Cc3cscn3)CC2)ccc1=O,74.8%
16,CN(Cc1ccsc1)C(=O)Nc1ccc(S(C)(=O)=O)cc1,11.9%
17,Cc1nc(CN2C[C@@H]3CN(c4ncc(F)cn4)C[C@@H]3C2=O)cs1,19.7%
18,CS(=O)(=O)N1CCC2(CC1)CN(CCn1cccn1)C(=O)CO2,65.8%
19,CC(C)CN1CCC(NCCNc2cccnc2)CC1,9.76%
20,Cc1ccc(C(=O)N2CCO[C@H]3[C@H](OCCN(C)C)CC[C@@H]32)cn1,9.72%
21,COc1ccc(NC(=O)Cn2nc(C)c(C)cc2=O)cc1OC,7.69%
22,CC(C)=CCN1C[C@H]2CC[C@@H]1CN(C(=O)CCc1n[nH]c(C)n1)C2,-42.5%
23,O=C(NCC1CC1)[C@H]1C[C@H]2OCC[C@H]2N(Cc2ccsc2)C1,0%
24,CN(C)c1cccc(C(=O)N2C[C@H]3CC[C@@H]2CN(C(=O)C2CCC2)C3)c1,18.4%

row,Compound,Percent Effect
1,CC1CCN(S(=O)(=O)c2cccn(CC(=O)N3CCOCC3)c2=O)CC1,-7.77%
2,COc1cc(CCC(C)O)c(OC)c2c1OCO2 (stereo unspecified),0%
3,Cc1nccc(-c2cccc(NCC(=O)N3CCNC(=O)C3)c2)n1,14.9%
4,CC(C)c1cc(NC(=O)CN2CCc3nn(C)c(=O)cc3C2)on1,78.8%
5,O=C1CC(c2ccccc2C(F)(F)F)c2sc(N3CCOCC3)nc2N1 (stereo unspecified),5%
6,Clc1ccc(C2(CNC3=NCCN3)CCCC2)cc1,35.7%
7,Cc1nn(C)c(C)c1CCn1cncc1-c1ccc2c(c1)CC(C)N2C (stereo unspecified),53.7%
8,CCN(Cc1cccc2c1OCO2)CC1CCCO1 (stereo unspecified),20%
9,CC(C)[C@H](NS(C)(=O)=O)C(=O)NCc1cc(-c2ccccc2)n[nH]1,17.1%
10,CN1CCN(S(=O)(=O)c2ccc(Sc3nccn3C)nc2)CC1,-3.37%
11,Cc1cnc(N2CC[C@@H]3O[C@@H](COCc4ccccn4)CC[C@@H]32)nc1,13%
12,O=C(NC[C@H]1CC[C@H](c2nnc(-c3cccnc3)o2)CC1)C1CC1,-19.9%
13,COCCN1C(=O)[C@H]2CC[C@@H]1CN(C(=O)COc1ccc(F)c(Cl)c1)C2,-13.3%
14,Cc1c(CN2CCOCC2)c(O)n(CCO)c(=O)c1C#N,47.4%
15,c1ccc(-n2ccc(CNCC3CCCN3c3cccnn3)n2)cc1 (stereo unspecified),25.4%
16,Cc1nccn1-c1nccnc1C1CCCN(C2CCCC2)C1 (stereo unspecified),-4.2%
17,Cc1noc(C(C)Nc2ccc3oc(C(C)C)nc3c2)n1 (stereo unspecified),106%
18,Cc1ccncc1C(=O)N1C[C@H]2CN(CC3CCC3)C[C@@]2(C(=O)O)C1,-1.64%
19,NC(=O)C1=NN2C(=NS(=O)(=O)c3ccccc32)N1,14.8%
20,Cc1ccc(Cl)cc1NC(=O)Cn1cc(C(=O)O)ccc1=O,6.67%
21,COC[C@@]12CCO[C@@H]1CCN(C(=O)Cc1ccccc1F)C2,11.4%
22,CCCN(CCc1ccccn1)C(=O)CCc1cnn(C)c1,1.21%
23,CC(C(=O)NCc1ccc(N2CCNC(=O)C2)cc1)c1cccs1 (stereo unspecified),20.9%
24,Cc1cc(C)cc(OCCC(=O)NC2CC(=O)N(C)C2)c1 (stereo unspecified),74.7%

row,Compound,Percent Effect
1,Cc1nc(CN2CCCC2c2ccsc2)nc2ccccc12 (stereo unspecified),54%
2,Cc1cc(C(=O)Nc2cccn(Cc3ccc(F)cc3)c2=O)no1,20.4%
3,CN(C)C[C@@H]1C[C@@H]2CN(C(=O)Cc3cccs3)CC[C@@H]2N1C,6.42%
4,O=C([C@H]1C[C@@H]2CN(c3ncc(F)cn3)C[C@H]1O2)N1CCOCC1,5.94%
5,CN(C)c1nc2c(c(N3CCc4c(c(CO)nn4C)C3)n1)CCNC2,11.4%
6,Brc1ccc(C2(CNCc3cc[nH]c3)CCOCC2)cc1,52.1%
7,Cc1nonc1CN(C)c1nc(-c2cccnc2)nc2c1CCNC2,67.5%
8,CN(C)c1nc(CNC(=O)Nc2cccc([S+](C)[O-])c2)cs1 (stereo unspecified),27.1%
9,Cc1csc(CN2CC[C@H]3C[C@@H](c4noc(C)n4)O[C@@H]3C2)n1,12.9%
10,CS(=O)(=O)CCC(=O)N1C[C@@H]2CC[C@H](C1)N(Cc1ccccn1)C2=O,18%
11,COC(=O)N1CCCN(C(=O)c2cccc3cccnc23)CC1,8.26%
12,Cc1nc(CN(C)C2CCN(Cc3nc4ccccc4s3)C2)no1 (stereo unspecified),25.8%
13,CCOc1ccc(CN2CCN(CCOC)[C@@H]3CS(=O)(=O)C[C@@H]32)cc1,25%
14,O=C(NCc1cccs1)[C@@H]1CC[C@@H]2[C@@H](CCN2c2ncccn2)O1,17.9%
15,CSCC(=O)N1C[C@H]2CC[C@@H]1CN(Cc1ccccc1)C2,26.9%
16,Cc1ccc(CN2CC[C@H]3[C@@H]2CCC(=O)N3CCN2CCCC2)s1,5.11%
17,COCCOC(=O)N1CCN2C[C@@H](CO)[C@H](c3ccccc3)[C@H]2C1,2.04%
18,Cn1ccc(NC(=O)Cc2cccc(F)c2)n1,15.4%
19,COCc1nc2cc(NCc3ncc[nH]3)ccc2o1,38.4%
20,c1ccc(OC2COC3(CCN(Cc4ccccn4)CC3)C2)cc1 (stereo unspecified),15%
21,O=C1NCC(C(=O)NCc2ccccc2CN2CCOCC2)N1 (stereo unspecified),7.25%
22,Cc1cnccc1NCCNC1CCSCC1,17.1%
23,COCC(=O)N[C@H]1C[C@H]2C(=O)NC[C@@H](CCC(=O)NC3CC3)N2C1,5.56%
24,Cn1cc(NC(=O)CCc2ccsc2)ccc1=O,103%

row,Compound,Percent Effect
1,COc1ccc(CC(=O)N2C[C@@H]3COC[C@]3(CN(C)C)C2)cc1,-47.1%
2,Cn1c(=O)c2c(n3ncnc13)NC(=O)CC2c1ccc(F)cc1 (stereo unspecified),6.9%
3,COCCN(C)C(=O)c1nc2c(s1)CCCN2c1ncccn1,17.5%
4,CCn1nc2c(cc1=O)CN(Cc1nc(-c3cccnc3)no1)CC2,14.7%
5,CCCn1cc(Cl)c(C(=O)N2C[C@H]3C[C@H](OC)C[C@H]3C2)n1,8.63%
6,COc1ccccc1S(=O)(=O)Nc1cnc(O)cc1C,20.5%
7,Cc1csc(N2CCN(C(=O)Cc3ccc(C)s3)CC2)n1,35.7%
8,O=C(Cc1ccccc1)N1CC[C@@H]2CNS(=O)(=O)[C@@H]2CC1,28.1%
9,CCn1nc2c(cc1=O)CN(Cc1nc(CCOC)no1)CC2,23.4%
10,c1cnnc(N2CCCC(NCc3nc(-c4ccco4)no3)C2)c1 (stereo unspecified),0.926%
11,Cc1c(CN2CCCCC2)c(O)n(CCCO)c(=O)c1C#N,45.4%
12,Cc1cc(-c2nn(C)c(Cl)c2CN2Cc3ccccc3C(O)C2)no1 (stereo unspecified),66.7%
13,COc1ccc(F)c(CN2CC(=O)N(c3ccccc3C)CC2C)c1 (stereo unspecified),31.3%
14,CC(=O)N1CC[C@H]2OCC[C@@H](C(=O)Nc3cccnc3C)[C@@H]2C1,17.3%
15,CC(C)NC(=O)[C@@]12CCO[C@@H]1CCN(Cc1ccco1)C2,15.1%
16,CC1CCN(Cc2ccccc2CNC(=O)C2CNC(=O)N2)CC1 (stereo unspecified),5.18%
17,O=C(c1ccc(F)cc1)N1C[C@@H]2OCCN(c3ncccn3)[C@@H]2C1,18.9%
18,Cc1nc(C(=O)N2CCN(C(=O)C3CCC3)[C@@H]3CS(=O)(=O)C[C@@H]32)cs1,2.67%
19,Cn1nc2c(cc1=O)CN(Cc1nc(C(C)(C)C)no1)CC2,82.4%
20,COc1cc2c(nn1)CCN(Cc1noc(-c3ccccc3)n1)C2,24%
21,COc1ccc(Oc2cc(CN)ccn2)cc1,32.5%
22,CCN1C(=O)C(C#N)=C(C)/C(=C/C2=Cc3ccccc3OC2)C1=O,86.8%
23,Cc1oc(C)c(C(=O)N2CCN(Cc3cscn3)CC2)c1C,13.3%
24,O=C([C@@H]1C[C@@H]2CCN(Cc3ccoc3)C[C@H]2O1)N1CCCC1,2.73%

row,Compound,Percent Effect
1,COCc1nc2cc(NCc3nc(C)cs3)ccc2o1,106%
2,Cc1cc(=O)n(C)cc1NC(=O)Cc1ccc(C(F)(F)F)cc1,107%
3,CCC1CN(CC(=O)NCCN2CCCCC2)c2ccccc2S1 (stereo unspecified),27.2%
4,O=C(N[C@@H]1CN(Cc2ccc3c(c2)OCO3)[C@@H]2CCCO[C@@H]21)C1CC1,7.55%
5,O=C1O[C@@H]2CN(Cc3cc4ccccc4s3)C[C@@H]2N1Cc1ccccn1,2.67%
6,Fc1ccc(OCc2noc(CN3CCc4cncnc4C3)n2)cc1,61.6%
7,Cc1nnc(N2C[C@H](C(=O)NCc3ccco3)[C@@H]3CCO[C@@H]3C2)s1,16.8%
8,Cc1cccnc1NC(=O)NCc1ccc(N2CCNC(=O)C2)cc1,84.9%
9,COc1ccsc1C(=O)Nc1cc(CN2CCOCC2)ccc1C,-11.1%
10,O=C(c1cc(-c2ccco2)nc2c(Cl)cccc12)N1C[C@H]2CNC[C@H]2C1,53.3%
11,CN1C(=O)CO[C@H]2CN(C(=O)c3ccc4c(c3)CCCC4)C[C@@H]21,0%
12,NC(=O)c1ccc(N2CCCCC2)c(NC(=O)c2cc(F)ccc2F)c1,18.3%
13,CCC(=O)Nc1ccc2c(c1)C1(CCOCC1)CN2CCOC,46%
14,COCc1csc(NC(=O)NCc2ccsc2)n1,14.3%
15,Cc1nnc(NCC(c2ccco2)N(C)C)c(C#N)c1C (stereo unspecified),54.8%
16,CC(=O)N1C[C@@H]2CN(S(=O)(=O)C3CC3)CCO[C@@H]2C1,10%
17,Cc1cc(N2CCC(O)CC2)nc(C2CCCN2C)n1 (stereo unspecified),54.9%
18,Cc1nccn1-c1cccc(C2CCCN(C3CCCCC3)C2)n1 (stereo unspecified),55.6%
19,CN(C)CCO[C@H]1CN(Cc2ccc3c(c2)OCO3)[C@@H]2COC[C@H]12,17.1%
20,Cc1noc(C)c1CN1CCc2nn(C(C)C)c(=O)cc2C1,53%
